Assay outcomes as filed in PubChem.
IL-2 act: qHTS of IL-2 Activators. IL-2 activation reporter assay, cell-based qHTS; stimulated with anti-CD3/CD4/CD28 beads; in transgenic mouse T cells. activation, % (series mostly up to about 46 µM). AID 652025, 2013. actives 0.065% (n = 360,000); in the data active = activation above about 50%; inconclusive = mostly about 30% to 49%
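Unstimulated transgenic mouse T cells, 750 per well, received compound and, after 60 minutes, anti-CD3/anti-CD4 bead plus anti-CD28 stimulation. EGFP and DsRed were quantified after 18 hours.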
EPAC2 antag: qHTS for Antagonist of cAMP-regulated guanine nucleotide exchange factor 2 (EPAC2): primary screen; Rap guanine nucleotide exchange factor 4 (Homo sapiens), Q8WZA2; EPAC2 GEF exchange of Rap1B-BODIPY-GDP, fluorescence; Potency, µM (titrated, usually from 114 µM), usual class: inhibitors; actives 0.18% (n = 360,000); AID 720708, 2013; also: nearly all actives have a fitted effect of over 45% in size
EPAC1 agonist: qHTS for Agonist of cAMP-regulated guanine nucleotide exchange factor 3 (EPAC1): primary screen; Rap guanine nucleotide exchange factor 3 (Homo sapiens), O95398; EPAC1 agonist qHTS, biochemical assay; response scale: 100% = response to 6.5 mM cAMP; Potency, µM (doses to about 154 µM), actives largely listed as activators; actives 0.073% (n = 360,000); AID 720707, 2013; also: nearly all actives have a fitted effect of over 60% in size
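Nucleotide exchange assay: 100 nM EPAC1 with 250 nM Rap1B loaded with BODIPY-GDP and 50 uM GDP, room temperature. Fluorescence (480/540 nm) read every 5 min for 30 min; signal change normalized to 6.5 mM cAMP as full agonist.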
EPAC2 agonist: qHTS for Agonist of cAMP-regulated guanine nucleotide exchange factor 4 (EPAC2): primary screen; actives 0.079% (n = 360,000); Rap guanine nucleotide exchange factor 4 (Homo sapiens), Q8WZA2; EPAC2 activation, biochemical qHTS; response scale: 100% = 6.5 mM cAMP response; Potency, µM (titrated, usually from 154 µM), usual class: activators; also: nearly all actives have a fitted effect of over 50% in size
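Nucleotide exchange monitored as fluorescence drop when BODIPY-GDP leaves Rap1B. Reaction: 100 nM EPAC2, 250 nM RAP1B-BODIPY-GDP, 50 uM GDP, room temperature, kinetic read over 30 min. Activity expressed relative to 6.5 mM cAMP.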
EPAC1 antagonist: qHTS for Antagonist of cAMP-regulated guanine nucleotide exchange factor 3 (EPAC1): primary screen; actives 0.14% (n = 360,000); EPAC1 GEF assay, Rap1b-BODIPY-GDP exchange fluorescence; Potency, µM (series often up to 115 µM), usual class: inhibitors; Rap guanine nucleotide exchange factor 3 (Homo sapiens), O95398; also: nearly all actives have a fitted effect of over 50% in size
PKM2 act: qHTS Assay for Activators of Human Muscle isoform 2 Pyruvate Kinase; Pyruvate kinase PKM (Homo sapiens), P14618; purified PKM2, Kinase-Glo ATP luminescence, activation; response scale: 0% is enzyme alone, no compound; Potency, µM (series often up to 57.5 µM), hits mostly activators; actives 0.34% (n = 260,000); also: nearly all actives have a fitted effect of over 55% in size
Target sequence (P14618 whole entry, looked up, canonical isoform): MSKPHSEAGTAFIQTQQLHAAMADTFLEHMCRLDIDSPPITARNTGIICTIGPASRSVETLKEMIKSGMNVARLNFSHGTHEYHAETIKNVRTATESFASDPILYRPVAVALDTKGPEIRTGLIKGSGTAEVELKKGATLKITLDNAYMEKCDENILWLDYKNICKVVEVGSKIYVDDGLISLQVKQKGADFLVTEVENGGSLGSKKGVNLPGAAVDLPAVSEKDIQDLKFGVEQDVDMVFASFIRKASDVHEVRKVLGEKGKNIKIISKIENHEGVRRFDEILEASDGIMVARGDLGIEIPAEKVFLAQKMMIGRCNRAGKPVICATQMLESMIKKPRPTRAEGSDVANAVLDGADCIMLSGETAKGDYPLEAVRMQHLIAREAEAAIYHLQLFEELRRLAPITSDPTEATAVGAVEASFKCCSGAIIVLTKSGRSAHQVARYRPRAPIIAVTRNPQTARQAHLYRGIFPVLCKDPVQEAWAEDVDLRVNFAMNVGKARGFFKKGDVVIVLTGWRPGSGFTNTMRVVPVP
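Purified hPK-M2 (>95%) run at intermediate activity with 0.1 mM ADP and 0.5 mM PEP in 50 mM imidazole pH 7.2, KCl, MgCl2; 1 h room temperature. ATP formed read by Kinase-Glo luminescence; normalized to uninhibited and no-enzyme controls.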
Of the large screens only hits and unclear results are named; the others gave an inactive call. A selection: hits, their analogues and other compounds. The true share with any hit is near 0.64%. Unless noted, calls follow the shape of the dose curve; as a rule, active = well fitted curve in the direction sought with a large enough effect; inconclusive = small, poorly fitted or top-dose-only effect, or another doubt; inactive = no such curve, though single readings can be large; an effect the other way counts as inactive or inconclusive.

CCOC(=O)CC1C(=O)NCCN1C(=O)c1cccc(C(F)(F)F)c1 (configuration not stated)	EPAC2 antag 20µM
O=C(c1ccncc1)N1N=C2CCCCCC2C1(O)C(F)(F)F (configuration not stated)	none
COc1ccc2c(c1)C(=O)C1(CC2)OC1c1cccnc1 (configuration not stated)	none (no result: PKM2 act)
CCn1c(SCC(=O)Nc2ccccc2)nc2c1c(=O)n(C)c(=O)n2C	PKM2 act 7.9µM
CN(C(=O)CSc1nnc(C(F)(F)F)n1N)C1CCS(=O)(=O)C1 (configuration not stated)	none
CC(=O)NCCc1nc2cc(NS(=O)(=O)c3ccc(Cl)cc3)ccc2n1C	none
CC1CCC2(CC1)NC(=O)N(CC(=O)N1CC(C)CC(C)C1)C2=O (configuration not stated)	none (no result: PKM2 act)
CCCCCCN1C=CC=C/C1=C/C=C(C#N)C#N	EPAC1 antagonist 89µM
CC1CC1c1ccc(/C=C(\C#N)C(=O)Nc2cc(Cl)ccc2Cl)o1 (configuration not stated)	EPAC1 agonist 89µM
O=C(O)C1CCCCC1C(=O)NCc1ccc(Cl)c(Cl)c1 (configuration not stated)	none
COc1cccc(N2CCN(c3ccc4nnc(CCC(=O)Nc5ccccc5OC)n4n3)CC2)c1	none (no result: PKM2 act)
CC1=CCC[C@@H]2[C@@](C)(CC/C(C)=C/C(=O)O)[C@H](C)CC[C@@]12C	EPAC2 antag 32µM, EPAC1 antagonist inconclusive
CCOc1ccc2nc(NC3=NC(c4ccc(OC)cc4)CC(=O)N3)nc(C)c2c1 (configuration not stated)	EPAC2 antag 32µM, EPAC1 agonist inconclusive, EPAC2 agonist inconclusive, EPAC1 antagonist 50µM
CCOc1ccc(-c2csc(NC(=O)CSC3=NC(=O)CN3C(C)=O)n2)c2ccccc12	EPAC1 antagonist inconclusive, PKM2 act inconclusive
CN(CCC1CCOCC1)C(=O)C1CCC(=O)N(CCc2ccccc2)C1 (configuration not stated)	none
COc1ccc(S(=O)(=O)Nc2ccc(-n3cccc3)cc2)cc1	PKM2 act 10µM
O=C1NN(c2ccccc2)C(=O)/C1=C\c1ccccc1OCC(=O)N1CCOCC1	PKM2 act 10µM
COCCn1c(N)c(C(=O)NS(=O)(=O)c2ccc(C)cc2)c(=O)[nH]c1=O	PKM2 act 25µM
CC(C)n1c(SCC(=O)Nc2ccccc2)nc2c1c(=O)n(C)c(=O)n2C	PKM2 act 14µM
O=C1N=c2ccccc2=C1c1sc(Nc2ccc(O)cc2)nc1O	EPAC1 antagonist 45µM
CC(NC(=O)CCCc1c[nH]c2ccccc12)c1ccc(F)cc1 (configuration not stated)	none
CC(C)(C)OC(=O)NCCCCCc1nnc(SCC(=O)Nc2cccc(Cl)c2)o1	PKM2 act 25.1µM
Cc1ccccc1NS(=O)(=O)c1cc2c(cc1C)NC(=O)CO2	PKM2 act 5.6µM
O=C1NC(Cc2ccccc2)C(=O)N1Cc1ccccc1 (configuration not stated)	none (no result: PKM2 act)
O=c1[nH][nH]c(=O)c2c(NS(=O)(=O)c3ccccc3)cccc12	PKM2 act 11µM
COCCN(C(=O)/C=C/c1cccc([N+](=O)[O-])c1)c1c(N)n(Cc2ccccc2)c(=O)[nH]c1=O	EPAC2 antag inconclusive, PKM2 act 3.2µM
CCOC(=O)c1c(CSc2ccccc2)n(C)c2cc(Br)c(OCC(O)CNC(CO)(CO)CO)cc12 (configuration not stated)	EPAC2 antag 39.8µM, EPAC2 agonist inconclusive
COc1cc(/C=C2\SC(=O)N(CC(=O)Nc3cccc(C)c3)C2=O)cc([N+](=O)[O-])c1O	EPAC2 antag 50µM, EPAC1 antagonist inconclusive
C=CCOC(=O)C1=C(C)Nc2nnnn2C1c1cccc(OC)c1OC (configuration not stated)	none
COc1cc(/C=C2\SC(=O)N(c3ccccc3Cl)C2=O)cc([N+](=O)[O-])c1O	EPAC2 antag inconclusive, EPAC1 antagonist 79µM
Clc1ccccc1C1CC(c2ccccc2)=Nc2ccccc2N1 (configuration not stated)	IL-2 act 76.6
O=C(CSc1ccccc1)N1CCN(S(=O)(=O)c2cccs2)CC1	PKM2 act 1.1µM
Cc1ccc(N=Nc2ccc(C)cc2NC(=O)Nc2ccccc2F)cc1	none
O=C(OCc1nc2ccccc2s1)C1CCN(S(=O)(=O)c2cccs2)CC1	PKM2 act 8.9µM
CCCCCc1c2c(cc(O)c1C(=O)O)OC(=O)c1cc(C(=O)CCCC)c(OC)cc1O2	EPAC2 antag inconclusive, EPAC1 antagonist 50µM (no result: PKM2 act)
COc1ccc(CCN2CC(C(=O)NCc3nc4ccccc4n3C)CCC2=O)cc1 (configuration not stated)	none
O=C(NCc1ccc2c(c1)OCO2)C1CCN(S(=O)(=O)c2cccs2)CC1	PKM2 act 8.9µM
O=C(OCC(=O)N1CCCC1=O)c1ncc(Cl)c(Cl)c1Cl	none (no result: PKM2 act)
OC(c1cccc(CN2CCCCC2)c1)c1ncc(-c2ccccc2Cl)[nH]1 (configuration not stated)	none (no result: PKM2 act)
CCCC1(CCC)NC(=O)N(CC(=O)Nc2ccc(Cl)c(S(=O)(=O)N3CCOCC3)c2)C1=O	none (no result: PKM2 act)
COC(=O)c1cc(Cl)cc(Cl)c1OS(=O)(=O)N(C)C	EPAC2 antag inconclusive
CC1CCN(S(=O)(=O)N2CCC(C(=O)NCc3ccc(F)cc3Cl)CC2)CC1	none (no result: PKM2 act)
Cc1nn(-c2ccccc2)c(N2CCCC2)c1/C=C1\N=C(c2ccc(F)cc2)OC1=O	EPAC2 agonist inconclusive
CC[n+]1ccc(/C=C/c2c[nH]c3ccccc23)cc1	IL-2 act 211, EPAC1 agonist inconclusive, EPAC2 agonist 100µM
O=C1NC(=Nc2ccccc2Cl)S/C1=C\c1cc([N+](=O)[O-])ccc1O	EPAC2 antag 17.8µM, EPAC1 antagonist 79.4µM
CC12CC(O)C3c4ccc(O)cc4CCC3C1CC/C2=N\O (configuration not stated)	none (no result: PKM2 act)
O=C1NC(=S)S/C1=C\c1coc2ccc(O)cc2c1=O	EPAC2 antag 35µM, EPAC1 antagonist 56µM
Cc1cccnc1NC(=O)Nc1cccc(F)c1	none (no result: PKM2 act)
CCOc1cccc(CNCCO)c1OCc1ccc(Cl)cc1Cl	none
CN(CC(=O)Nc1ccc(F)cc1)C(=O)CSc1ccc2c(c1)OCCO2	none (no result: PKM2 act)
